Hit rate of the full screen: of about 160,000 compounds, about 240 (0.15%) were called active. Cut-off read from the data, not from the text of the source: active = inhibition above about 40%; inactive = the rest. Shown is part of a subset that was picked to be rich in actives.
Molecular target: Cyclic GMP-AMP synthase (Mus musculus) (UniProt Q8C6L5)
Experiment: cyclic GMP-AMP synthase inhibitors, mouse, primary biochemical chemiluminescence (AID 1259399);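 note: 0% = negative control wells and 100% = reference inhibitor with no enzyme activity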
Conditions: recombinant cGAS, Kinase-Glo ATP depletion luminescence; at 12.5 µM; active compounds read high

Cyclic GMP-AMP synthase (Mus musculus), sequence (Q8C6L5 whole entry, looked up): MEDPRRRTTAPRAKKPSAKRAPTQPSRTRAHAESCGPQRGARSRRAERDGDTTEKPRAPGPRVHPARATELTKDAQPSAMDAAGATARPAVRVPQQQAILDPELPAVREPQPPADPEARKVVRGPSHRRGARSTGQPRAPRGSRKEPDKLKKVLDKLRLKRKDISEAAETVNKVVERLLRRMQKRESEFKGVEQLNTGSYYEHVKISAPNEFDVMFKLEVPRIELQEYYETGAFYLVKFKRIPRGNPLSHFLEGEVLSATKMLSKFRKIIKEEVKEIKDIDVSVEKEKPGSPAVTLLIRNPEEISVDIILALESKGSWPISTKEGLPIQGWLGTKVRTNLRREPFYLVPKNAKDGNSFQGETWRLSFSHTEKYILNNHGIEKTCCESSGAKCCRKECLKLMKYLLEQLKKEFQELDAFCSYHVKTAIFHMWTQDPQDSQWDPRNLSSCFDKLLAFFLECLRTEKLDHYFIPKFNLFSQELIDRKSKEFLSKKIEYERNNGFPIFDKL

SMILES	inhibition
COCCN(CCOC)Cc1cc(=O)oc2cc(-c3ccccc3)c(O)cc12	2.45% (inactive)
Cc1c[nH]c(=O)n1-c1ccc(C(=O)Nc2cc(Cl)c(N)c(Cl)c2)cc1	-14.6% (inactive)
CCCS(=O)(=O)N1CCN(c2ccc(C)nn2)CC1	-8.23% (inactive)
CCN1CCN(C(=O)c2ccc(CSc3nnc(-c4cccs4)n3CC)cc2)CC1	-5.22% (inactive)
Cc1cc2c(o1)CC(C)(C)CC2NS(=O)(=O)CCc1ccccc1 (stereo unspecified)	-12.8% (inactive)
CCn1c(=O)c(C(=O)NCC2CCCO2)nn(-c2ccccc2F)c1=O (stereo unspecified)	-8.2% (inactive)
CC(=O)Nc1ccc(Nc2cc(N3CCCCC3)c3nonc3c2[N+](=O)[O-])cc1	-7.72% (inactive)
O=c1cc(-c2ccc(F)cc2)ncn1Cc1cccc2ccccc12	5.38% (inactive)
COc1cc2c(cc1OC)C(CNC(=O)NC(C)(C)C)N(Cc1ccc(F)cc1)CC2 (stereo unspecified)	-7.88% (inactive)
CCn1cc(-c2cc(NCc3ccccn3)nc3[nH]ccc23)c(C)n1	-9.58% (inactive)
COC[C@H](C)NC(=O)Cc1sc(C)nc1C	-2.6% (inactive)
CCOC(=O)C1(Cc2ccc(OC)cc2)CCN(C(=O)C2CCCC2)CC1	-2.47% (inactive)
CC(C)(C)S(=O)(=O)c1ccc(N2CCN(c3ccc(Cl)cc3)CC2)nn1	-8.96% (inactive)
CCCN1CCN(S(=O)(=O)c2[nH]ncc2C(=O)OCC)CC1	-10.5% (inactive)
Cc1ccc(N(CCCCN2C(=O)c3ccccc3C2=O)C(=O)/C=C/c2ccccc2Cl)cc1	-4.6% (inactive)
Cc1ccc2nc(-c3ccccc3F)c(NC(C)(C)CC(C)(C)C)n2c1	-1.73% (inactive)
COc1ccc(-n2c(SCC(=O)N3CCN(C(=O)C(c4ccccc4)c4ccccc4)C(C)C3)nnc2-c2cccc(OC)c2)cc1 (stereo unspecified)	-6.69% (inactive)
CCCc1nnc2sc(CCc3c(C)n[nH]c3C)nn12	-9.34% (inactive)
CC(C)(C)c1cc2nc(C(=O)NCCc3ccccn3)cc(-c3ccccc3F)n2n1	-5% (inactive)
CSc1cccc(NC(=O)NCCNc2cc(-n3ccnc3C)nc(C)n2)c1	-12.2% (inactive)
O=C(N1CC[C@@H](O)C1)C1(c2cccc(Br)c2)CC1	-0.654% (inactive)
CC(Oc1ccccc1C(N)=O)c1ccccc1Cl (stereo unspecified)	-1.52% (inactive)
COc1ccc(-n2ccnc(SCc3ccc(C)cc3)c2=O)cc1Cl	-6.1% (inactive)
Cc1ccc(NC(=O)c2ccc(CSc3nc(Cl)cc(N4CCN(C/C=C/c5ccccc5)CC4)n3)cc2)cc1C	-2.86% (inactive)
CC(C)(C)c1ccc(C2SCC(=O)N2CCC(=O)O)cc1 (stereo unspecified)	-3.76% (inactive)
O=C(Cc1ccccc1)N1CC(=O)N(Cc2ccco2)CC(O)C1 (stereo unspecified)	-3.15% (inactive)

SMILES	inhibition
Cc1ccc(S(=O)(=O)N(Cc2ccco2)Cc2nccn2Cc2ccc(C(F)(F)F)cc2)cc1	-8.05% (inactive)
COc1ccc(C2NC(=O)N(C)C3=C2C(=O)N(Cc2ccc(F)cc2)C3)cc1 (stereo unspecified)	-4.51% (inactive)
COc1ccc(OC)c(CC(=O)NC2CC(C)(C)Cc3c2cnn3-c2cccc(F)c2)c1 (stereo unspecified)	-9.44% (inactive)
CCc1nc2ccc(C(=O)N(C)Cc3ccccc3)cn2c1N(C)C(=O)c1cccc(OC)c1	-0.76% (inactive)
N#Cc1ccc(-c2ccccc2)nc1SC(C(=O)O)c1ccccc1 (stereo unspecified)	-4.77% (inactive)
O=C(c1ccccc1)N1CCN2C[C@@H](c3ccccc3)[C@H](CO)[C@H]2C1	-4.18% (inactive)
Cc1ccc(C)c(CN2CCN(c3nc4c(c(=O)[nH]c(=O)n4C)n3CCC(C)C)CC2)c1	-1.17% (inactive)
COc1ccccc1C(=O)N1CCN(c2cccc(Cl)c2C)C(=O)C1C (stereo unspecified)	51.1% (active)
Cc1ccc(OC2(C(=O)N(C)Cc3cc(C4CC4)n[nH]3)CCNCC2)cc1	-3.33% (inactive)
COc1cc(CN(C)C(=O)c2c(C)noc2-c2ccccc2Cl)cc(OC)c1OC	2.4% (inactive)
COc1ccc(C(=O)N2CCCC3(CC2)CNC(=O)O3)cc1N1CCOCC1 (stereo unspecified)	-11.6% (inactive)
O=C(Cn1nnc(-c2ccccc2)n1)Nc1c(F)cccc1F	4.62% (inactive)
OC(COCc1ccccc1)CN(Cc1ccc(F)cc1)CC1CC(c2ccc3c(c2)OCO3)=NO1 (stereo unspecified)	-4.2% (inactive)
CCc1cc2c(=O)c(-c3ccc4c(c3)OCO4)c(C)oc2cc1OC1OC(CO)C(O)C(O)C1O (stereo unspecified)	-6.86% (inactive)
CC(=O)N(CCN(C)C)c1nc2cc3c(cc2s1)OCO3	1.62% (inactive)
Cc1nnc(SCC(=O)Nc2cccc(Cl)c2)c2c1cnn2-c1ccc(F)cc1	-13.2% (inactive)
O=C1c2ccccc2C(=O)c2cc(Sc3ccccc3)ccc21	-6.93% (inactive)
Cc1ccccc1-n1c(SCCCC(=O)N2CCN(C(=O)COCc3ccccc3)C(C)C2)nnc1-c1ccco1 (stereo unspecified)	-5.31% (inactive)
C=C(C)CN(CC)C(=O)c1ccc(-c2ccc(OC)c(OC)c2OC)s1	-8.29% (inactive)
CC(C)(C)c1cc(=O)n2[nH]cc(-c3ccc(Cl)cc3)c2n1	40% (active)
COc1ccc(C(=O)N(Cc2ccc(F)cc2)Cc2cc(NC(=O)c3ccco3)ccc2N(C)C)cc1	-0.342% (inactive)
CN(C)c1ccc(/C=C/C=C2/SC(N)=NC2=O)cc1	-4.74% (inactive)
CSc1ccc(C(=O)N2CCCC(CO)(CCCc3ccccc3)C2)cc1 (stereo unspecified)	-6.85% (inactive)
CC(C)N(CC(=O)N(Cc1ccc(F)cc1)Cc1ccco1)C(=O)c1ccc(-c2ccccc2)cc1	-5.81% (inactive)
O=C(O)CN1C(=O)/C(=C\c2ccc(F)c(Br)c2)SC1=S	49.9% (active)
COc1ccccc1NC(=O)c1ccc(-n2nc(-c3ccc(Cl)cc3)cc2N)cc1	-3.87% (inactive)

SMILES	inhibition
COc1ccc(C=C2SC(=S)NC2=O)cc1OC	28% (inactive)
O=C(NC(c1ccccc1)c1ccc(Cl)cc1)C1CC1(c1ccccc1)c1ccccc1 (stereo unspecified)	-5.82% (inactive)
COc1ccc(S(=O)(=O)N(CC(=O)N2CCc3sccc3C2c2ccccc2C)C(C)C)cc1 (stereo unspecified)	-2.82% (inactive)
CCc1nc2c(OCC(N)=O)cccn2c1N(C)C(=O)c1ccc(OC)cc1	-2.96% (inactive)
COc1ncccc1-c1cc2c(cn1)nc(NCc1cccc(C)c1)n2C	-6.3% (inactive)
COc1cccc(C(=O)N(Cc2cccc(OS(=O)(=O)c3ccc(F)cc3)c2)Cc2ccco2)c1	-0.277% (inactive)
Cc1csc2nc(CSc3ncn[nH]3)cc(=O)n12	-4.64% (inactive)
O=C(COc1ccc(Cl)cc1)NCC1CCN(c2nc(Cc3ccc(F)cc3)ns2)CC1	-5.03% (inactive)
COCCCN1COc2ccc3c(=O)c(Oc4ccc(OC)cc4)coc3c2C1	-1.41% (inactive)
COCCCn1c(CN2CCCC(C(=O)c3ccccc3)C2)cnc1S(C)(=O)=O (stereo unspecified)	-11% (inactive)
CNC(=O)CN(Cc1cccc(Br)c1)C1CC1	-8.9% (inactive)
CCOCCCn1c(SCc2cc(F)ccc2C)nc2cc(S(=O)(=O)N3CCCC(C)C3)ccc21 (stereo unspecified)	-6.92% (inactive)
CCOC(=O)c1cc(-c2ccc(N3CCN(C(=O)COCc4ccccc4)CC3)cc2)n(-c2ccccc2Cl)n1	-7.07% (inactive)
CCCc1cc(C(=O)NC(CC)C2CCCO2)sc1C (stereo unspecified)	3.24% (inactive)
CCn1nccc1NC(=O)C1(C)CCN1C(=O)c1sccc1C (stereo unspecified)	-3.99% (inactive)
CCc1ccc(-c2nn(-c3ccccc3)cc2C=NO)cc1	-6.62% (inactive)
COc1cccc(-c2cc(-c3ccc(C(=O)NCCc4ccc(OC)c(OC)c4)cc3)[nH]n2)c1	-4.79% (inactive)
COc1ccc(N2C(=O)c3cccc4cccc(c34)C2=O)cc1OC	-7.45% (inactive)
Cc1cc(=O)[nH]c(SCC(N)=O)c1C#N	71.9% (active)
CCc1nc2c(OCCOc3ccccc3)cccn2c1N(C)C(=O)c1ccccc1F	-3.16% (inactive)
CN(C)CCNc1cc(C(C)(C)C)nc2c(-c3ccc(Cl)cc3)cnn12	-0.291% (inactive)
Cc1ccc(-c2nc3cc(C)ccn3c2NC(=O)CC(C)C)cc1	-7.17% (inactive)
O=C(O)CN1C(=O)/C(=C\c2cccc(Cl)c2Cl)SC1=S	6.94% (inactive)
CC1c2cccn2CCN1Cc1ccc(C#N)cc1F (stereo unspecified)	-13.4% (inactive)
COC(=O)c1ccccc1NC(=O)N1CCc2ccccc2C1c1ccc(F)cc1 (stereo unspecified)	-8.08% (inactive)
CC(C)OCCNC(=O)c1ccc(-c2cc(-c3ccccc3)n[nH]2)cc1	-2.09% (inactive)

SMILES	inhibition
COCCCN(CC(=O)N1CCc2sccc2C1c1ccc(C)cc1)C(=O)c1ccc(C)c([N+](=O)[O-])c1 (stereo unspecified)	-4.86% (inactive)
Cc1nc2n(n1)C(=O)C(C(c1cccs1)N1CCN(CCO)CC1)S2 (stereo unspecified)	-7.74% (inactive)
CCCCn1nnnc1CSc1nc(C)c(C)c(C)c1C#N	0.584% (inactive)
CC(Nc1ccc([N+](=O)[O-])cc1S(=O)(=O)N1CCOCC1)c1ccc(F)cc1F (stereo unspecified)	-8.24% (inactive)
COc1ccccc1C(=O)N1CCC(n2c(=O)oc3ccc(Cl)cc32)CC1	-5.6% (inactive)
CCCC(=O)Nc1ccc(NC(=O)c2cc(C(C)C)[nH]n2)cc1OC	-8.07% (inactive)
O=C(N1CCC(n2cnc3ccccc32)CC1)C1(c2ccccc2)CC1	-5.7% (inactive)
O=C(CN1CCCC1Cn1cccn1)NCCc1ccc(F)cc1 (stereo unspecified)	-4.22% (inactive)
NCCOCc1ccc(-c2ccc(F)c(CO)c2)cc1	-21.2% (inactive)
O=C1OC(C[N+](=O)[O-])C(Cl)=C1Oc1ccccc1 (stereo unspecified)	22.9% (inactive)
Cc1nc(N2CCOCC2)ncc1-c1cc(=O)[nH]c(N2CCc3ccccc3C2)n1	-6.34% (inactive)
COc1cc(/C=C2/C(=O)N(c3ccc(Cl)c(Cl)c3)N=C2C)ccc1O	27.3% (inactive)
CCOC(=O)c1c(NC(=O)c2cccc3c2-c2ccccc2C3=O)c(-c2ccc(OC)c(OC)c2)cn1Cc1ccccc1	-5.46% (inactive)
COc1cc([N+](=O)[O-])ccc1NC(=O)C(C)Nc1ccc2nc(C)sc2c1 (stereo unspecified)	-7.43% (inactive)
CC(O)CNC(c1nc(-c2ccc(Br)cc2)no1)C(C)C (stereo unspecified)	-3.51% (inactive)
CC(C)(C)c1cc2nc(-c3ccccc3F)cc(C(=O)NC3CC3)n2n1	-7.68% (inactive)
CCCOc1nn(CCC)cc1C(=O)Nc1nccs1	-6.36% (inactive)
COCc1nnc2sc(Cc3ccc4c(c3)CCCC4)nn12	79.1% (active)
C=CCn1c(SCC(=O)c2cc(C)n(CCOC)c2C)nc2scc(-c3ccccc3)c2c1=O	1.74% (inactive)
Cc1ccc(C)c(Cn2ccnc2CN(CC(C)C)C(=O)c2cccc(F)c2)c1	-11.5% (inactive)
CC1CCCC(NC(=O)c2cc(S(=O)(=O)N3CCCC3)c[nH]2)C1C (stereo unspecified)	-4.23% (inactive)
Cn1c(=O)n(Cc2ccc(Cl)cc2)c(=O)c2c1nc1oc(C(C)(C)C)cn12	-8.53% (inactive)
COc1ccc(/C=C/C(=O)N2CCC3(CC2)CC3C(=O)N2CCN(c3ccccn3)CC2)cc1OC (stereo unspecified)	-22.2% (inactive)
